# ± gives the standard deviation.
# Test system: MILI (PIWIL2) piRISC loaded with piRNA #1 (26 nt);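 note: 1 nM active piRISC with 0.1 nM target library at 33 °C single turnover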
# Test: pre-steady-state target cleavage rate (min^-1); guide: piRNA #1 5'p-UGAGGUAGUAGGUUGUAUAGUAUCCA; higher = faster piRNA-guided slicing of the target
# Details: auxiliary factor: 500 nM mouse GTSF1
# Method in brief: (§1)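 The pre-steady-state cleavage rate was calculated from a burst-and-steady-state fit. Data came from Cleave-'n-Seq, in which […] transcribed, DNA-blocked target RNA library was mixed with 1 nM active affinity-purified piRISC carrying one synthetic guide, with or without 500 nM GTSF1 partner protein, in HEPES–potassium acetate buffer at 33 °C for 0–8 or 0–960 min. Uncleaved targets were sequenced and normalised to depth and to weakly complementary targets, three trials were pooled, and k3 was capped at 0.0001 min^-1.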
row,Sequence,pre-steady-state target cleavage rate
1,GGAGUGGUUACUAUACAACGUACUACCUCA,0.0218 ± 0.003
2,GGAGACGAUUCUAUACAACCUACUACCUGA,0.167 ± 0.021
3,GGAGACCUAUCGAUACAACCUACUACCUCA,0.0869 ± 0.014
4,GGAGACGAUACGAUACAACCUACUACCUCA,0.193 ± 0.018
5,GGAGACGAAACUAUACAACCUACUUCCUCA,0.0627 ± 0.022
6,GGAGAGGAUACUAAACUACCUACUACCUCA,0.167 ± 0.011
7,GGAGACCUAUCUAUACAACCUACUGCCUCA,0.0855 ± 0.013
8,GGAGACCUAUCCAUACAACCUACUACCUCA,0.0836 ± 0.016
9,GGAGUGCAUACUAUACAACCUACUACCUCA,0.18 ± 0.0089
10,GGAGACCAUACUAUACAACCUACUUGGAGA [g7:g23:cont:t1A],0.00469 ± 0.0036
11,GGAGACCAUACUAUACAACCUACGUACCUCA,0.11 ± 0.018
12,GGAGACCAUACUAUACAACCUACUAUCCUCA,0.219 ± 0.019
13,GGAGACGAUACUAUACAACCUGCUACCUCA,0.0677 ± 0.008
14,GGAGACCAUACUAAACAACCUACUACCUCA,0.153 ± 0.016
15,GGAGACGAUACUAUACAACCUACUACCACA,0.185 ± 0.018
16,GGAGACGAUACGUAUACAACCUACUACCUCA,0.107 ± 0.013
17,GGAGACCAUACUAUACAAACUACUACCUCA,0.234 ± 0.017
18,GGAGAGGAUACUUUACAACGUACUACCUCA,0.018 ± 0.0029
19,GGAGACCUAACUAUACAAGCUACUACCUGA,0.235 ± 0.043
20,GGAGACGAUACUAAACAACCUACUACGUCA,0.0907 ± 0.012

row,Sequence,pre-steady-state target cleavage rate
1,GGAGAGGAUACUAUACAACCUACUAGCCUCA,0.123 ± 0.02
2,GGAGAGGAUACUAUACAACAUACUACCUCA,0.0488 ± 0.0058
3,GGAGACGAUAAUAUACAACCUACUACCUCA,0.172 ± 0.011
4,GGAGUGGUUACUAUACAACCUUCUACCUCA,0.0099 ± 0.0024
5,GGAGACCAUACUAUACCACCUACUACCUCA,0.157 ± 0.013
6,GGAGUGGAUACUAUACACCCUACUACCUCA,0.0921 ± 0.0066
7,GGAGAGGAUACUAUACAACGUACUACCACA,0.0287 ± 0.0041
8,GGAGUCGAUACUAUACAACCUACUUCCUCA,0.0291 ± 0.0072
9,GGAGACCAUACUAUACAACCUACUAGCUCA,0.137 ± 0.025
10,GGAGAGGUUACUAUACAACCUUCUACCUCA,0.00963 ± 0.0021
11,GGAGAGCAUACUAUACAACCUACUACGUCA,0.112 ± 0.017
12,GGAGACCAUAGUAUACAACCUACUACCUCA,0.118 ± 0.012
13,GGAGUGGAUACUAUACAACCUACUACCUGA,0.0915 ± 0.011
14,GGAGACCAUUCUAUACAACCUUCUACCUCA,0.0122 ± 0.0038
15,GGAGUCGAUACUAAACAACCUACUACCUCA,0.183 ± 0.015
16,GGAGUGGAUACUAUACAACCUACCACCUCA,0.0748 ± 0.01
17,GGAGUGGAUACUAAACAACGUACUACCUCA,0.0219 ± 0.0031
18,GGAGAGGAUAUUAUACAACCUACUACCUCA,0.157 ± 0.0082
19,GGAGUGGAUACUGAUACAACCUACUACCUCA,0.144 ± 0.01
20,GGAGACGAUACUAUACAACCUAUACCUCA,0.0145 ± 0.0044

# Test system: EfPiwi piRISC loaded with piRNA #1 (26 nt)
# Test: pre-steady-state target cleavage rate (min^-1); auxiliary factor: 500 nM Ephydatia muelleri Gtsf1; guide: piRNA #1 5'p-UGAGGUAGUAGGUUGUAUAGUAUCCA; MIWI and MILI are mouse PIWI proteins and EfPiwi is from a freshwater sponge; tags in brackets are library labels; higher = faster piRNA-guided slicing of the target
# Details: not given
# Method in brief: as §1
row,Sequence,pre-steady-state target cleavage rate
1,GGAGUGGUUACUAUACAACGUACUACCUCA,0.00485 ± 0.0014
2,GGAGACGAUUCUAUACAACCUACUACCUGA,0.00463 ± 0.0026
3,GGAGACCUAUCGAUACAACCUACUACCUCA,0.0102 ± 0.0056
4,GGAGACGAUACGAUACAACCUACUACCUCA,0.049 ± 0.019
5,GGAGACGAAACUAUACAACCUACUUCCUCA,0.00318 ± 0.0023
6,GGAGAGGAUACUAAACUACCUACUACCUCA,0.00323 ± 0.003
7,GGAGACCUAUCUAUACAACCUACUGCCUCA,0.00997 ± 0.0044
8,GGAGACCUAUCCAUACAACCUACUACCUCA,0.0212 ± 0.01
9,GGAGUGCAUACUAUACAACCUACUACCUCA,0.0787 ± 0.029
10,GGAGACCAUACUAUACAACCUACUUGGAGA [g7:g23:cont:t1A],0.00547 ± 0.0034
11,GGAGACCAUACUAUACAACCUACGUACCUCA,0.00254 ± 0.0023
12,GGAGACCAUACUAUACAACCUACUAUCCUCA,0.00375 ± 0.0028
13,GGAGACGAUACUAUACAACCUGCUACCUCA,0.128 ± 0.046
14,GGAGACCAUACUAAACAACCUACUACCUCA,0.0127 ± 0.0048
15,GGAGACGAUACUAUACAACCUACUACCACA,0.00487 ± 0.0013
16,GGAGACGAUACGUAUACAACCUACUACCUCA,0.00952 ± 0.0048
17,GGAGACCAUACUAUACAAACUACUACCUCA,0.00853 ± 0.0037
18,GGAGAGGAUACUUUACAACGUACUACCUCA,0.00409 ± 0.0016
19,GGAGACCUAACUAUACAAGCUACUACCUGA,0.00345 ± 0.003
20,GGAGACGAUACUAAACAACCUACUACGUCA,0.00304 ± 0.003

row,Sequence,pre-steady-state target cleavage rate
1,GGAGAGGAUACUAUACAACCUACUAGCCUCA,0.00421 ± 0.0018
2,GGAGAGGAUACUAUACAACAUACUACCUCA,0.0063 ± 0.0023
3,GGAGACGAUAAUAUACAACCUACUACCUCA,0.072 ± 0.025
4,GGAGUGGUUACUAUACAACCUUCUACCUCA,0.00361 ± 0.0018
5,GGAGACCAUACUAUACCACCUACUACCUCA,0.00807 ± 0.004
6,GGAGUGGAUACUAUACACCCUACUACCUCA,0.0673 ± 0.023
7,GGAGAGGAUACUAUACAACGUACUACCACA,0.00287 ± 0.0018
8,GGAGUCGAUACUAUACAACCUACUUCCUCA,0.00362 ± 0.0021
9,GGAGACCAUACUAUACAACCUACUAGCUCA,0.00491 ± 0.0023
10,GGAGAGGUUACUAUACAACCUUCUACCUCA,0.00505 ± 0.0025
11,GGAGAGCAUACUAUACAACCUACUACGUCA,0.00351 ± 0.0025
12,GGAGACCAUAGUAUACAACCUACUACCUCA,0.022 ± 0.0084
13,GGAGUGGAUACUAUACAACCUACUACCUGA,0.0069 ± 0.0028
14,GGAGACCAUUCUAUACAACCUUCUACCUCA,0.00336 ± 0.0032
15,GGAGUCGAUACUAAACAACCUACUACCUCA,0.00865 ± 0.0048
16,GGAGUGGAUACUAUACAACCUACCACCUCA,0.00271 ± 0.0014
17,GGAGUGGAUACUAAACAACGUACUACCUCA,0.00304 ± 0.0013
18,GGAGAGGAUAUUAUACAACCUACUACCUCA,0.0615 ± 0.023
19,GGAGUGGAUACUGAUACAACCUACUACCUCA,0.0129 ± 0.0062
20,GGAGACGAUACUAUACAACCUAUACCUCA,0.00289 ± 0.0018

# Source: the supplement of paper PMC10338343
